# Pf growth 96h: inhibits malaria parasite growth, 96 h | AID 504834 | Potency, µM (series often up to 28.7 µM), inactives show at the top dose activity change, negative = inhibition, usual class: inhibitors | 320,000 tested, 6.9% active | P. falciparum luciferase reporter growth, 96 h; note: % is set by controls: 0 for no effect and ±100 for the full control effect
#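 Parasite growth measured via integrated firefly luciferase reporter in P. falciparum. Infected erythrocytes at 2% hematocrit, 0.05% parasitemia final were treated 96 hours at 37 C under 5% CO2, and luminescence was read.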
# HCV inhibitor: blocks hepatitis C virus; 340,000 tested, 3.4% active; Potency, µM (highest dose often 41.8 µM), inactives show at the highest dose activity change, negative = inhibition, hits mostly inhibitors; Huh7.5.1 HCVcc-Cre infection, luciferase reporter, 44 h; AID 651820; note: % is set by controls: 0 for no effect and ±100 for the full control effect
#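 Seed cells (1,000/well) for 4 h; treat with compound and infect with HCVcc-Cre, moi about 0.5. Incubate 44 h, then detect luciferase activity.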
# AMA1 RON2 block: AMA1-RON2 (P. falciparum) interaction inhibition | AlphaScreen AMA1-biotinylated RON2 peptide binding | Potency, µM (top dose mostly 58.2 µM), for inactives: at the top dose activity change, negative = inhibition, actives largely listed as inhibitors | 360,000 tested, 0.2% active;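 note: 0% = vehicle wells and -100% = peptide control; nearly all actives have a fitted effect of over 45% in size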
#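 AMA1 (3D7) with his tag at 25 nM final met compounds first, then biotinylated RON2 peptide at 25 nM; detection used donor plus acceptor beads, 10 µg/mL apiece, read by AlphaScreen after 30 min at room temperature.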
# SARS PLP yeast: inhibitors of SARS-CoV papain-like protease in yeast | S. cerevisiae expressing SARS-CoV PLpro, growth rescue | Potency, µM (top dose mostly 32.9 µM), inactives show top-dose activity, positive = growth rescue, most hits filed as activators | 330,000 tested, 0.19% active | AID 485353; calls by dose curve; note: 0% is about no effect; nearly all actives have a fitted effect of over 55% in size
# Pf growth 48h: P. falciparum growth inhibition at 48 hours (one generation) | Potency, µM (top dose mostly 28.7 µM), without a hit: top-dose activity change, negative = inhibition, hits mostly inhibitors | 310,000 tested, 5.9% active | P. falciparum luciferase growth in erythrocytes, 48 h; note: % is set by controls: 0 for no effect and ±100 for the full control effect
#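 Parasite viability was followed by luminescence of a genomically integrated firefly luciferase. Cultures held 0.1% parasitemia at 2% hematocrit (final), incubated under 5% CO2 at 37 C.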
# NS1 function inh: blocks influenza NS1 protein function; AID 2326; Potency, µM (top dose mostly 46.1 µM), for inactives: top-dose activity, positive = more growth; 270,000 tested, 0.4% active; calls by dose curve; note: actives are rising curves; nearly all actives have a fitted effect of over 50% in size
#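 OD600 was taken as the measure of yeast growth restored by compound in an NS1-expressing S. cerevisiae strain. Cells had been washed out of glucose medium and diluted 1:100 into galactose -URA medium, pH 6.0.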
# Starred values were filed as active, the others as inactive; ? = inconclusive; . = no result shown. An excerpt weighted towards active compounds, which were near 12% of everything screened. Unless noted, calls come from the whole dose curve; as a rule, active = well fitted curve in the direction sought with a large enough effect; inconclusive = small, poorly fitted or top-dose-only effect, or another doubt; inactive = no such curve, though single readings can be large; an effect the other way counts as inactive or inconclusive. Potency is the fitted concentration of half-maximal effect.
SMILES,Pf growth 96h,HCV inhibitor,AMA1 RON2 block,SARS PLP yeast,Pf growth 48h,NS1 function inh
Cc1c(Cl)cccc1-n1c(SCC(=O)NCc2ccccc2Cl)nnc1-c1ccncc1,8.28µM*,-12.8%,-8.3%,-0.6%,8.28µM*,-9.7%
CC(C)(C)NC(=O)C(c1ccncc1)N(C(=O)Cn1nnc(-c2ccc(F)cc2)n1)c1cccc(F)c1 (configuration not stated),0.0%,-0.9%,13.1%,0.8%,?,0.7%
O=C(O)c1cc(N/N=C/C=C/c2ccccc2[N+](=O)[O-])ccc1Cl,494.5%,13.0%,-6.6%,0.8%,313.3%,8.1%
Cc1oc(-c2ccc(Cl)cc2)nc1CS(=O)CC(=O)NC1CCCCC1 (configuration not stated),-13.6%,19.7%,-6.3%,0.9%,20.5%,?
Cc1ccc(NC(=O)CSc2nc(=O)n(CCCN3CCOCC3)c3c2CCCC3)cc1,-24.4%,-15.9%,-7.1%,-2.2%,13.1µM*,.
COc1ccccc1C(=O)C1CCCN(C(=O)CCn2cnnn2)C1 (configuration not stated),1.4%,8.6%,-2.7%,-1.1%,5.4%,4.0%
CCOc1ccc(OCC(=O)OCC(=O)N2CCN(S(=O)(=O)c3ccc(C)cc3C)CC2)cc1,.,14.2%,11.3%,.,.,.
COc1cc2c(cc1OC)CN(CC(=O)NC(=O)NCc1ccccc1)CC2,?,-1.6%,3.8%,4.7%,9.28µM*,2.9%
CC1CCCN(CC(=O)Nc2ccc(S(=O)(=O)N3CCCC3)cc2)C1 (configuration not stated),-10.7%,-21.8%,15.3%,3.4%,-18.6%,9.4%
CCC(=O)N1CCc2cc(S(=O)(=O)NCCC(=O)NCc3ccccc3Cl)ccc21,8.28µM*,-5.6%,44.3%,-3.9%,1.6%,-3.0%
C=CCn1cnc2scc(-c3ccc(C)c(C)c3)c2c1=O,-4.0%,?,3.0%,-1.0%,4.0%,-12.1%
Cc1cc(=O)oc2c(C(=O)/C=C\c3cccs3)c(O)ccc12,13.1µM*,5.4%,-12.0%,-61.1%,-9.2%,-23.1%
O=C(O)c1cccnc1C(=O)O,5.6%,0.708µM*,-41.2%,-3.4%,36.2%,-1.0%
COc1cc(C(=O)OC2C[C@H]3CC[C@@H](C2)N3C)ccc1O (some centres not stated),31.4%,2.1%,4.2%,0.2%,34.9%,-1.3%
COc1ccc(NC(=O)CN(C)C(=O)CN2C(=O)c3ccc([N+](=O)[O-])cc3C2=O)cc1,34.5%,.,-2.6%,-6.8%,104.9%,-5.4%
COC(=O)c1ccccc1NC(=O)CSc1nc2ccsc2c(=O)n1CCCCC(=O)O,.,.,1.1%,.,.,.
COc1cc(CNC(C)C23CC4CC(CC(C4)C2)C3)cc(OC)c1OC (configuration not stated),?,-4.0%,-8.2%,0.9%,11.7µM*,3.5%
COc1cccc(-c2ccc(NC(=O)C3CCCN(Cc4cnn(C)c4)C3)cc2)c1 (configuration not stated),?,12.6µM*,-11.8%,.,?,-3.6%
COc1ccc(/C=C/C(=O)N[C@H](C(=O)O)C(C)C)cc1,15.5%,33.3%,-13.6%,2.1%,15.2%,.
Cc1ccc(N2C(=O)N3[C@H]4c5ccccc5OC[C@@H]4[C@@H](c4ccccc4)[C@@]3(C)C2=O)cc1,8.28µM*,?,7.4%,-6.5%,?,-1.3%
Cc1ccc(-c2nnc(CSc3nc4cc5c(cc4cc3C)OCO5)o2)cc1,13.1µM*,?,-2.3%,3.7%,9.3%,-5.3%
O=C1C2CC=CCC2C(=O)N1c1cccc(OS(=O)(=O)c2ccc3ccccc3c2)c1 (configuration not stated),3.29µM*,5.5%,-5.6%,1.1%,.,-1.8%

# Assay outcomes as filed in PubChem BioAssay.
